# Screens: PubChem, National Center for Advancing Translational Sciences (NCATS)
# LmPK inhibitor = inhibitors of Leishmania mexicana pyruvate kinase | purified LmPK, Kinase-Glo ATP luminescence, 1 h | 290,000 tested, 0.37% active | Potency, µM (highest dose often 57.5 µM), for the others: top-dose activity change, negative = inhibition, actives largely listed as inhibitors | AID 1721 | Q27686; note: potency is the fitted concentration of half-maximal effect; % is set by controls: 0 for no effect and ±100 for the full control effect
#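 Screened at intermediate enzyme activity to detect both inhibitors and activators: LmPK at 0.1 nM, with a 0.5 nM enzyme column as activation reference. PEP 0.5 mM, ADP 0.1 mM; ATP detected by luminescence after 1 h.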
# CHX counter = counter-screen for Shiga toxin inhibitors: cycloheximide protein synthesis inhibition; cell reporter, cycloheximide protein synthesis inhibition counterscreen; max response, %; 300,000 tested, 12% active; AID 2314; in the data active = max response mostly above about 13%, no sharp cut-off; inactive = mostly below about 14%; note: read at 38.3 µM for the half of the compounds with a filed dose; 0% is about no effect
# Tb PYK inh = blocks Trypanosoma brucei pyruvate kinase. TbPYK enzyme, Kinase-Glo Plus ATP luminescence, 45 min. Potency, µM (series often up to 76.8 µM), for the others: at the top dose activity, negative = inhibition, usual class: inhibitors. 410,000 tested, 0.12% active. AID 624173; note: potency is the fitted concentration of half-maximal effect; % is set by controls: 0 for no effect and ±100 for the full control effect; nearly all actives have a fitted effect of over 50% in size
#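 TbPYK + substrate in 50 mM TEA pH 7.2, 100 mM KCl, 10 mM MgCl2, 0.05% BSA, 0.01% Tween-20; cpd pinned; ADP 130 uM final; 45 min RT; Kinase-Glo Plus 10 min; luminescence endpoint.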
# Sm TGR inh = inhibitors of Schistosoma mansoni thioredoxin glutathione reductase; purified TGR, DTNB reduction, TNB absorbance 405 nm; 360,000 tested, 3% active; Potency, µM (doses to about 114 µM), without a hit: at the top dose activity change, negative = inhibition, most hits filed as inhibitors; Q962Y6; note: potency is the fitted concentration of half-maximal effect; % is set by controls: 0 for no effect and ±100 for the full control effect; nearly all actives have a fitted effect of over 60% in size
#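 First, TGR (20 nM dispensed) and NADPH were mixed with compound. Second, a 15 min room-temperature incubation followed. Third, further NADPH and then DTNB were added to start the reaction. Finally, TNB absorbance was monitored kinetically.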
# Shiga toxin inh = inhibitors of Shiga toxin in Vero cells | inhibition, % at 38.7 µM | AID 2315 | Vero cells, Shiga toxin protein synthesis inhibition reporter | 290,000 tested, 9.2% active; in the data active = inhibition mostly above about 28%, no sharp cut-off; inactive = mostly below about 43%; note: 0% is about no effect
# Giardia FBPA inh = blocks Giardia fructose-bisphosphate aldolase activity; purified Giardia FBPA; 290,000 tested, 0.71% active; Potency, µM (doses to about 59.6 µM), for the others: at the top dose activity, negative = inhibition, actives largely listed as inhibitors; note: potency is the fitted concentration of half-maximal effect; % is set by controls: 0 for no effect and ±100 for the full control effect; nearly all actives have a fitted effect of over 55% in size
# Target sequence (A8B2U2 whole entry, looked up): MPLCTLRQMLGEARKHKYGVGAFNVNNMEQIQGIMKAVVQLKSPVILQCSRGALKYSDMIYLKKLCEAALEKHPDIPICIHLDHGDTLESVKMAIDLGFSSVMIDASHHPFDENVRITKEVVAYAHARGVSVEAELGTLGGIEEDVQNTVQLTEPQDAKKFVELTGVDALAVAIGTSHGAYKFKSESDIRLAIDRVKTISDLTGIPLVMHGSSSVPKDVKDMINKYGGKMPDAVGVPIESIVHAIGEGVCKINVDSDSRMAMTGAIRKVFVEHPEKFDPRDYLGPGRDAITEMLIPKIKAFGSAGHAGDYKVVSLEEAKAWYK
#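 Giardia FBPA (40 nM reagent) was preincubated 10 min at RT with compound (up to 57.5 uM final), then substrate plus GAPDH/TPI/NAD/arsenate coupling system with diaphorase/resazurin was added; resorufin fluorescence (525/598 nm) was read after 20 min.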
# Numbers without * were called inactive; u = inconclusive; x = not tested or not shown; [ ] = another dose, or the depositor's remark. The entries come from a sample that favours hits as a whole. Unless noted, calls come from the whole dose curve; as a rule, active = well fitted curve in the direction sought with a large enough effect; inconclusive = small, poorly fitted or top-dose-only effect, or another doubt; inactive = no such curve, though single readings can be large; an effect the other way counts as inactive or inconclusive.
SMILES,LmPK inhibitor,CHX counter,Tb PYK inh,Sm TGR inh,Shiga toxin inh,Giardia FBPA inh
COc1ccc(C(=O)Nc2ccc3ccccc3c2)c(OC)c1,-6.8%,30.1*,-1.1%,10.4%,85.7*,-4.9%
COc1ccc(NC(=O)c2c(NCc3cccs3)sc3c2CCCCC3)c(OC)c1,x,x,u,5.62µM*,x,x
O=C(CSc1nnc(Cc2ccsc2)o1)c1ccccc1,1.8%,21.3*,2.7%,3.7%,54.8,-0.8%
Cc1ccc(-c2nnc(Cc3ccc(Cl)cc3)o2)cc1,7.8%,29.1,1.3%,0.0%,39.1,5.6%
Cc1ccc(NC(=O)C2CCN(c3nc4ccccc4nc3C(F)(F)F)CC2)cc1C,x,x,-5.0%,-0.8%,x,x
CCC(C)n1c(=O)[nH]c(C)c(Br)c1=O (stereo not given),x,-2.4,x,x,-13.8,1.4%
C=CCSc1n[nH]c(-c2ccc(OCCCC)cc2)n1,-1.7%,41.3*,-3.1%,6.8%,16.9*,u
O=C(N/N=C/c1cccc(NC(=O)c2ccc(Cl)cc2)c1)c1cccc(O)c1,1.0%,26.4*,3.6%,4.0%,77.3*,-1.7%
COC(=O)N/N=C/c1cccc(OC(=O)c2ccc3c(c2)OCO3)c1,-5.6%,2.5,-3.0%,7.1%,14.5,-5.1%
Cc1ccc(/C=C2/SC(=S)N(CCC(=O)N3CCOCC3)C2=O)cc1,7.5%,16.2*,-5.2%,12.0%,22.6,7.7%
CCN(CC)c1ccc(/C=N/NC(=O)c2ccc3c(c2)OCCO3)cc1,-4.3%,58.4*,9.3%,4.5%,114.9*,-1.4%
COC(=O)C1C(=O)c2c([nH]c(C(=O)OC3CCCC3C)c2C)CC1C (stereo not given),2.9%,26.5*,0.8%,-0.6%,66.5*,-9.1%
CN(C)C(=O)c1ccc(-c2cc(C(F)(F)F)nn2C)s1,-1.4%,39.2*,-0.5%,5.4%,53.5*,-8.2%
COc1cc2c(cc1OC)C(COc1cccc(C(F)(F)F)c1)N(C(=O)c1ccc(S(=O)(=O)N3CCCC3)cc1)CC2 (stereo not given),x,x,-0.3%,7.5%,x,x
Cc1cccnc1NC(=S)Nc1ccc(Cl)c(Cl)c1,-2.5%,32.3*,-2.7%,-2.5%[57.1 µM],102.8*,-13.5%
COc1ccc(N/C=C/C(=O)c2sc(-c3ccccc3)nc2C)cc1,0.5%,2.2,-2.9%,9.8%,-6.6,-0.6%
O=S(=O)(Nc1ccc2c(c1)nc1n2CCN(Cc2ccccc2)C1)c1ccccc1,-0.5%,116.7*,-2.9%,-26.2%,111.5*,5.3%
CCC(=O)N[C@@H]1Cc2ccccc2[C@@H](c2ccccc2)C1,x,x,x,x,x,2.5%
Cc1cccc2nc(CSc3nc4[nH]ncc4c(=O)n3-c3ccccc3Cl)cc(=O)n12,0.0%,13.8*,3.1%,1.1%,46.5,-11.2%
CN1C(=O)N(CC(=O)N2CCN(S(=O)(=O)c3ccc(Cl)s3)CC2)C(=O)C12CCCCC2,x,x,-2.8%,44.7µM*,x,x
O=C(NCc1ccccc1Cl)C1CCCN(c2ncnc3onc(-c4ccc(F)cc4)c23)C1 (stereo not given),x,x,-2.8%,0.5%,x,x
Cc1c(NC(=O)c2cc(-n3cnnc3)ccc2Cl)cccc1-c1nc2ccccc2o1,1.1%,18.2*,-9.2%,-4.0%,25.7,7.1%
COc1ccc(-c2nnc(SCC(=O)NCc3ccco3)o2)cc1,2.6%,22.2*,-0.5%,u,92.0*,0.0%
COc1ccc(N2CCN(CC(O)COCc3ccccc3)CC2)cc1 (stereo not given),1.2%,1.7,-16.4%,-2.1%,-15.3,-12.2%
Cc1cc2oc(C(=O)Nc3ccc(S(=O)(=O)N4CCCCCC4)cc3)cc(=O)c2cc1C,x,x,2.7%,1.0%,x,x
SMILES,LmPK inhibitor,CHX counter,Tb PYK inh,Sm TGR inh,Shiga toxin inh,Giardia FBPA inh
O=C(CCC(=O)Nc1ccc(Br)cc1)N/N=C/c1ccccc1F,-5.2%,-1.2,-5.4%,4.4%,-8.4,5.9%
O=C(CCSc1ccccc1)NCC1CCCO1 (stereo not given),-1.3%,29.4*,-3.9%,5.5%,63.4*,8.3%
CN1CCC(=NNC(=O)C(=O)Nc2ccccc2)CC1,-9.4%,24.0*,-17.4%,7.0%,25.4*,-0.6%
Cc1ccc(C(C)C)c(OCCCn2ccnc2C)c1,3.3%,-0.9,-1.6%,89.1µM*,x,u
CCOC(=O)c1cc2c(=O)n3ccccc3nc2n(C(C)C)c1=NC(=O)c1ccco1,1.3%,1.6,3.0%,-11.6%,-14.0,4.7%
COc1ccc(CC(=O)OCC(=O)N2CCc3ccccc32)cc1OC,x,x,7.7%,-1.0%,x,x
O=C(C[C@H]1C(=O)N(Cc2ccccc2)C[C@@H]1c1ccc(Br)cc1)Nc1ccc(Br)cc1,x,x,-7.9%,x,x,x
COc1ccc(Cl)cc1NC(=O)Cn1c(=O)n(CCC(=O)NCc2ccc3c(c2)OCO3)c(=O)c2ccccc21,x,x,-5.3%,3.7%,x,x
CC1SCC(NC(=O)c2ccccc2Cl)CS1 (stereo not given),2.4%,52.8*,0.1%,23.6%,73.8*,2.9%
O=[N+]([O-])c1cccc(C2=NC(c3ccccc3)CO2)c1 (stereo not given),2.6%,23.4*,-2.2%,2.4%,80.9*,-3.0%
COc1cc(C(C#N)N2CCC(c3ccccc3)=N2)ccc1O (stereo not given),-1.0%,24.8*,-7.7%,u,90.7*,-6.5%
Cc1cc(C)nc(NC(=O)c2cc3ccccc3o2)n1,-17.4%,4.0,-0.4%,4.7%,39.2,-5.7%
COCCN(CCOC)Cc1cc(=O)oc2cc(C)c(C)cc12,x,x,-3.4%,x,x,x
CN(C)c1ccc(CN(C(=O)/C=C/c2ccco2)C2CCS(=O)(=O)C2)cc1 (stereo not given),-2.0%,6.6,-5.3%,25.1µM*,14.0,3.1%
CCOC(=O)/C=C/c1ccc2oc3ccccc3c(=O)c2c1,0.6%,49.0*,-3.2%,-16.5%,75.5*,-13.6%
CC(C)CC(=O)NC(=S)Nc1cccc(NC(=O)c2ccccc2)c1,0.6%,-5.5,-14.2%,u,-6.8,2.2%
CCC(=O)c1ccc(O)cc1,0.4%,-0.4,-3.1%,38.4%,-7.4,14.8%
O=C(NC1(C(F)(F)F)NC(=O)N(Cc2ccco2)C1=O)c1cccnc1 (stereo not given),4.0%,-2.7,8.0%,35.5µM*,-9.5,0.5%
CCOc1ccc(-c2n[nH]c3c2C(c2cccs2)N(c2ccc(Br)cc2)C3=O)cc1 (stereo not given),x,x,0.7%,-7.3%,x,x
COc1cc(NC(=O)CCCN2C(=O)CCn3nc(-c4cn(C)c5ccccc45)cc32)cc(OC)c1,x,x,-2.8%,0.1%,x,x
O=C(Nc1ccon1)c1cc2c(s1)CCCC2,u,35.1*,-16.6%,-2.4%,63.7*,-7.0%
COc1ccc(NC(=O)c2cc(-c3ccco3)on2)c(OC)c1,0.4%,11.8,1.9%,-2.0%,25.1,-4.7%
Oc1c(/C=N/Nc2cccc3cccnc23)ccc2ccccc12,-2.1%,73.7*,2.2%,-1.6%,90.4*,-9.2%
COC(=O)c1ccc(COc2ccc3c(c2)CCC3)o1,-0.9%,54.1*,-2.5%,42.4%,116.9*,-1.3%
